ChEMBL document CHEMBL3988442, “University of Dundee, Small-Polar-MMV Screening Library” (2021)
The whole screen tested about 48,000 compounds, of which about 13,000 (27%) showed an effect of 50% or more. The list shows a part of the results.

The compounds below were run on Wolbachia pipientis (assay: Anti-Wolbachia Cell-Based Screen). Settings: 5 µM.
Assay type: functional
Design: scale not given: in the data most compounds retested in dose-response had high values

Row | Compound | Percent Effect
1 | CN1CCN(C(CNC(=O)CCn2cccn2)c2cccs2)CC1 (stereo not drawn) | 11.34%
2 | CN1CC[C@H](c2nnc(-c3cncn3C)o2)C1 | -6.33%
3 | O=C(O)C(F)(F)F.O=C(O)C(F)(F)F.c1csc(CN2CCCC3(COCCN(Cc4c[nH]nn4)C3)C2)c1 (stereo not drawn) | -6.971%
4 | O=C(Cc1cccs1)N1CC(c2nc(-c3cnccn3)no2)C1 | 16.37%
5 | CN1CCc2[nH]nc(C(=O)N3CCC4(CN(C)C(=O)O4)C3)c2C1 (stereo not drawn) | 3.232%
6 | Cc1cc(C(=O)NCCC(C)C)ccc1NS(C)(=O)=O | 2.329%
7 | Cc1ccc(CN2CCC3(CCN(Cc4ccncc4)CC3)CC2)cc1 | -6.544%
8 | CCCN(Cc1cccnc1)Cc1ccc(C2CCCCO2)o1 (stereo not drawn) | 8.313%
9 | COCc1ncc(-c2nccn2CCS(C)(=O)=O)cn1 | 120.2%
10 | O=C(O)C(F)(F)F.O=C(c1ccsc1)N1CCO[C@@H]2CN(Cc3ccccn3)CC[C@@H]2C1 | 3.038%
11 | COc1ccnc(NC(=O)c2cscc2C)c1 | -3.049%
12 | CSc1nccn1-c1cccc(C(=O)NCC2CC2)c1 | -0.4347%
13 | CC(C)C(C)(C#N)NC(=O)Cn1nnc(-c2cc3ccccc3o2)n1 (stereo not drawn) | -0.9006%
14 | Cc1nn(C)c(N2CCOCC2)c1CNCc1ccc2c(c1)OCO2 | 96.35%
15 | Cc1nc(C(C)C)sc1C(=O)NS(=O)(=O)c1ccc(C#N)cc1 | -14.12%
16 | O=C(CCO)N1CCC2(CCc3ccc(-c4ccoc4)cc32)CC1 | -1.453%
17 | CN(Cc1cccc2cccnc12)C1CCS(=O)(=O)C1.O=C(O)CC(O)(CC(=O)O)C(=O)O (stereo not drawn) | 164.7%
18 | CC(NC(=O)N1CCC(OCc2ccccc2)CC1)c1nncn1C (stereo not drawn) | -3.035%
19 | CSC(C)(C)CNC(=O)NCc1cccc(-n2cncn2)c1 | 2.602%
20 | CC(C)N1C(=O)CC(NC(=O)c2cc(Cl)sc2Cl)C1=O (stereo not drawn) | -12.95%
21 | COCCN(CC1CCCN(C2Cc3ccccc3C2)C1)C(=O)CO (stereo not drawn) | -6.477%
22 | CCn1nnc2c1C(COCC(=O)N(C)C)CN(Cc1ccoc1)C2 (stereo not drawn) | 95.43%
23 | COc1cccc(C(=O)N2CCN(CC(O)c3ccccc3)CC2)c1 (stereo not drawn) | 2.631%
24 | CCc1ccc(OCC(O)CN2CCN(CC)CC2)cc1 (stereo not drawn) | 71.19%
25 | CCOCC1c2c(ncn2C(C)C)CCN1C(=O)CC (stereo not drawn) | -9.692%
26 | Cc1csc(-c2cccc(NC(=O)N3CCOCC3)c2)n1 | -7.869%
27 | NC(=O)CN(CC(=O)NCCc1c(F)cccc1F)C1CCCC1 | 11.15%
28 | CCc1noc(CN2CCN(C(=O)c3ccccc3F)CC2)n1 | 117.4%
